“And” between values parts separate entries of the source, which are not always exact repeats. Identical values can stand only once. The source holds several records for some structures; these can differ, active in one and inactive in another. The source made the active and inactive calls. Rule for the calls: active = hit-call score of the fitted dose curve at least 0.9, where 1 is the maximum; inactive = score below 0.9.

The nature of the experiment: ATG_NFI_CIS: Attagene CIS-FACTORIAL HepG2 Assay for human Nuclear Factor I (NFI) (AID 2282989). The note with it: HepG2 cis-regulatory reporter, NFI response element transcription; actives raise or lower the signal. As to the method:
ATG_CIS is a cell-based, multiplexed-readout assay that uses HepG2, a human liver cell line, with measurements taken at 24 hours after chemical dosing in a 24-well plate.ATG_NFI_CIS is one of 52 assay component(s) measured or calculated from the ATG_CIS assay. It is designed to make measurements of mRNA induction, a form of inducible reporter, as detected with fluorescence intensity signals by Reverse transcription polymerase chain reaction (RT-PCR) and Capillary electrophoresis technology.Data from the assay component ATG_NFI_CIS was analyzed into 1 assay endpoint. This assay endpoint, ATG_NFI_CIS, was analyzed with bidirectional fitting relative to DMSO as the negative control and baseline of activity. Using a type of inducible reporter, measures of mRNA for gain or loss-of-signal activity can be used to understand the reporter gene at the transcription factor-level as they relate to the gene NFIA. Furthermore, this assay endpoint can be referred to as a primary readout, because this assay has produced multiple assay endpoints where this one serves a reporter gene function. To generalize the intended target to other relatable targets, this assay endpoint is annotated to the dna binding intended target family, where the subfamily is nuclear factor I.
Human liver HepG2 cells are transiently transfected with multiple reporter transcription units (MRTUs) in 6-well plates using FuGene 6 reagent (Roche; 3 ml FuGene/1 mg DNA). The MRTU constructs are regulated by a cis-regulating element (promoter). […] A major difference between the CIS and TRANS system is that in CIS activities of endogenous TFs are measured, whereas the TRANS assay evaluates changes in activities of exogenous, chimeric NR-Gal4 proteins. […] At the end of 24 hour incubation, total RNA was isolated using TriZol reagent (Invitrogen). The isolated RNA is then reverse-transcribed using oligo(dT) primer and Mo-MLV reverse transcriptase (Invitrogen) with DNAse I (Ambion) treatment for 30 min. The one-tenth of the produced cDNA was amplified by PCR using Taq DNA polymerase (Invitrogen) and two reporter sequence-specific primers. The PCR products were fluorescently labeled by primer extension with 6-arboxyfluorescein (6-FAM) 5'-labeled reporter sequence-specific primer (2 min at 95 C, 20 s at 68 C and 10 min at 72 C) and these products were digested with 5U of HpaI (New England Biolabs) for 2h at 37 C. The fragments were purified using Qiaquick PCR columns (Qiagen), analyzed on an ABI 3130xL genetic analyzer (Applied Biosystems) with peak positions identified by using a set of X-rhodamine (ROX)-labeled MapMarker1000 molecular weight standards (BioVentures). The raw capillary electrophoresis data was processed using Attagraph software (Attagene).
`CCCCCCOc1ccc(O)cc1`: the molecule was called inactive. Still for that read-out and setting: in the case of `CC(=N[Si](C)(C)C)O[Si](C)(C)C` it was “inactive”; in that of `NC(=O)c1cccnc1`, “inactive”. Regarding `CC(=O)CC(C)(C)C1CCCCC1`, the call was inactive. Still for that read-out and setting: in the case of `CC=CC(=O)C1=C(C)C=CCC1(C)C` it was “inactive”. As for `C[C@]12CC[C@@H]3c4ccc(O)cc4CC[C@H]3[C@@H]1CC[C@@H]2O`, the molecule was called inactive and the AC50 (as a rule, the concentration at which the activity in the assay is half-maximal) is 146 µM (active).

In the case of `CC(C)COC(=O)c1ccccc1`, the outcome was inactive.

Regarding `CCC(=O)OC(C)(C)C1CC=C(C)CC1` (stereo not given), the molecule was classed as inactive. On the same count and under the same terms, the same measure for `CCCCC(CC)COCCO` (stereo not given): “inactive”; for `CNC(=C[N+](=O)[O-])NCCSCc1ccc(CN(C)C)o1`: “inactive”. On the same count and under the same terms, in the case of `CCCCCCCOC(C)=O` it was “inactive”. Still for that read-out and setting: in the case of `O=Cc1ccccc1O` it was “inactive”; in that of `CCCCCCCCCCCCOC(C)=O`, “inactive”; in that of `CC(=O)c1ccc(C)cc1`, “inactive”. `CCC(C)(C)C1CCC(=O)CC1`: the result was inactive.

Consider `COc1ccc(C(C)=O)cc1`, for which the result was inactive. On the same count and under the same terms, the same measure for `CC(=O)OC/C=C(C)/C=C/C=C(C)/C=C/C1=C(C)CCCC1(C)C`: “inactive”.

Take `C=COCC1CCC(COC=C)CC1` (stereo not given): the call was inactive.

As for `CC(O)CN` (stereo not given), the outcome was inactive. The same measure, in the same setting: in the case of `CCCCCCCCCC(=O)OCC` it was “inactive”; in that of `Cc1ccc(C(C)(C)O)cc1`, “inactive”.

As to `CC(C)(O)C(=O)c1ccc(OCCO)cc1`, the call was inactive. Still for that read-out and setting: the same measure for `CCCCCc1cccc(=O)o1`: “inactive”; for `c1ccc2c(c1)-c1ccc3ccc4cccc5cc-2c1c3c45`: “inactive”. The same measure, in the same setting: the same measure for `C=C(C)C(=O)OCCOCCOC(=O)C(=C)C`: “inactive”; for `C1CCCNCC1`: “inactive”; for `NC(=O)c1c(Cl)cccc1Cl`: “inactive”. Still for that read-out and setting: in the case of `CC/C=C\CCOC(C)OCC` (stereo not given) it was “inactive”; in that of `CC/C=C\CCOC(=O)C(C)C`, “inactive”; in that of `CCC(C)(CCCC(C)C)OC(C)=O` (stereo not given), “inactive”. For the molecule `CC(CO)(CO)[N+](=O)[O-]`, the molecule was called inactive.

As for `C#C[C@]1(O)CC[C@H]2[C@@H]3CCc4cc(O)ccc4[C@H]3CC[C@@]21C`, the result was inactive; the AC50 is 26.4 µM (active) and 72.3 µM (active) and 48.5 µM (active). Consider `CC(O)CNCC(C)O` (stereo not given), for which the result was inactive. Same read-out and setting: the same measure for `CCCc1ccc(N)cc1`: “inactive”; for `COc1ccc2[nH]cc(CCNC(C)=O)c2c1`: “inactive”; for `FC(F)(F)c1ccc(Cl)c(Cl)c1`: “inactive”. In the case of `CC1=CCC(=C(C)C)CC1`, the outcome was inactive. As for `CCCCCCCCCCO[C@@H]1O[C@H](CO)[C@@H](O)[C@H](O)[C@H]1O`, the result was inactive.
